# Source: PubChem BioAssay (National Center for Advancing Translational Sciences (NCATS))
# ELG1 genotoxic = inducers of genotoxicity in HEK293T ELG1-luciferase cells; HEK293T ELG1-luciferase reporter, luminescence, 16 h; Potency, µM (top dose mostly 46 µM), for inactives: top-dose activity change, positive = activation, most hits filed as activators; 330,000 compounds, 1.3% hits; AID 504466; note: % of control where 0% means no effect; nearly all actives have a fitted effect of over 60% in size
#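 After overnight (16 hr) compound treatment at 37 °C, ELG1-luciferase HEK293T cells were lysed with ONE-Glo; luminescence quantified 30 min later at room temperature.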
# ELG1 repair inh = blocks ELG1-dependent DNA repair in HEK293T cells | Potency, µM (doses to about 46.1 µM), inactives show top-dose activity change, negative = inhibition, usual class: inhibitors | 330,000 compounds, 2.3% hits | HEK293T ELG1-luciferase reporter, luminescence, 16 h; DNA damage induced by 5-fluorouridine; note: % is set by controls: 0 for no effect and ±100 for the full control effect; nearly all actives have a fitted effect of over 55% in size
#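 Step one: seed 2,000 cells per well. Step two: pin-transfer compound or DMSO alongside 5-fluorouridine. Step three: incubate 16 hr, 37 °C, 5% CO2. Step four: add ONE-Glo, wait 30 min, read luminescence.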
# SMN2 splice up = enhancers of SMN2 splice variant expression; AID 1458; 210,000 compounds, 2.8% hits; Potency, µM (top dose mostly 46.1 µM), without a hit: top-dose activity change, positive = activation, most hits filed as activators; HEK293 SMN2-luciferase splicing reporter, luminescence, 30-36 h; note: % of control where 0% means no effect; nearly all actives have a fitted effect of over 55% in size
#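 HEK293 cells carry an SMN2 minigene-luciferase reporter in which exon 7 inclusion puts luciferase in frame. Cells were seeded at 2000 cells/well, attached for 10-12 hours, then exposed to compounds for 30-36 hours at 37C before ONE-Glo luminescence.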
# FLuc modulator = inhibits or activates purified firefly luciferase, miR-21 counter-screen; P08659; purified FLuc, Km substrates, luminescence inhibition; Potency, µM (top dose mostly 57.5 µM), for the others: at the top dose activity change, negative = inhibition, usual class: inhibitors; 360,000 compounds, 6.9% hits;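 note: plate controls were vehicle for no effect and reference inhibitor for full effect; nearly all actives have a fitted effect of over 55% in size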
# Target sequence (P08659 whole entry, looked up): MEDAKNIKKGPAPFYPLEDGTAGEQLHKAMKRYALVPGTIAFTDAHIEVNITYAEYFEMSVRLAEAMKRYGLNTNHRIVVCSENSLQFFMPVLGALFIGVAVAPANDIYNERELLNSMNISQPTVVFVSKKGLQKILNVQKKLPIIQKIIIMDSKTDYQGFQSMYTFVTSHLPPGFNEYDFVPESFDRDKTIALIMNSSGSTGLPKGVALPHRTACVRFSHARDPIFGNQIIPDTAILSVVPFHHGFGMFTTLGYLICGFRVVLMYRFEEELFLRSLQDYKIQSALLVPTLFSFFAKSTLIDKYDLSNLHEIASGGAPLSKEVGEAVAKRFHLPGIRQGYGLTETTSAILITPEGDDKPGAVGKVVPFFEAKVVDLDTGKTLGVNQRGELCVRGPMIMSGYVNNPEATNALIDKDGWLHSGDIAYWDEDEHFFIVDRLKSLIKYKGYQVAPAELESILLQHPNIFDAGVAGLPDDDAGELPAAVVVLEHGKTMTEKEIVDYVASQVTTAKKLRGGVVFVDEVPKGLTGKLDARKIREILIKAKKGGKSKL
#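 Purified P. pyralis luciferase, 10 nM final, with Km-level 10 uM D-luciferin and 10 uM ATP in 50 mM Tris acetate pH 7.5, 10 mM Mg acetate, 0.01% Tween-20, 0.05% BSA; 6-point qHTS titration about 60 µM downward; luminescence read.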
# Rab9 prom act = activates the Rab9 promoter | Huh7 Rab9 promoter-luciferase reporter, luminescence, 24 h | Potency, µM (top dose mostly 9.22 µM), inactives show at the highest dose activation, negative = inhibition, most hits filed as activators | 320,000 compounds, 2.8% hits | AID 485297; note: % of control where 0% means no effect; nearly all actives have a fitted effect of over 60% in size
#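 Stable Rab9-luc Huh7, 1500 cells/well, 2 h settle; cmpd in DMSO, 24 h, 37 °C/5% CO2; luciferase reagent 10 min RT; luminescence.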
# NPC1 promoter act = activators of NPC1 promoter | Potency, µM (highest dose often 9.22 µM), inactives show at the top dose activation, usual class: activators | Huh7 NPC1 promoter luciferase reporter, 24 h | 320,000 compounds, 2.4% hits | AID 485313; note: % of control where 0% means no effect; nearly all actives have a fitted effect of over 60% in size
#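 Readout is luciferase luminescence, reflecting NPC1 promoter activation in stably transfected Huh7 cells after 24 h compound exposure at 37 °C in reduced-serum medium with 10% FBS.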
# The depositor's hits bear a star; ? = inconclusive; / = no result shown. This is a sample that favours compounds with a hit; in the whole collection about 9.2% have one here. Calls come from the whole dose curve; as a rule, active = well fitted curve in the direction sought with a large enough effect; inconclusive = small, poorly fitted or top-dose-only effect, or another doubt; inactive = no such curve, though single readings can be large; an effect the other way counts as inactive or inconclusive. Potency is the fitted concentration of half-maximal effect.
SMILES,ELG1 genotoxic,ELG1 repair inh,SMN2 splice up,FLuc modulator,Rab9 prom act,NPC1 promoter act
O=C(Nc1nc2ccc(S(=O)(=O)N3CCCC3)cc2s1)c1ccco1,2%,13%,3%,?,9%,3%
C=CCNCCOCCOc1ccccc1-c1ccccc1,3%,4%,/,-4%,-19%,2%
COCCCNC(=S)NNC(=O)c1csc(C)n1,-3%,3%,/,-2%,-1%,-5%
CCOC(=O)c1cnc2c(ccc3ccccc32)c1Cl,?,?,/,3µM*,5%,-3%
Cc1cccc(NC(=O)CSc2nnc(NC(=O)C3CC3)s2)c1C,8%,25%,/,0%,16%,-1%
CCOc1ccc2nc(N3CCCC(C(=O)NCCCN4CCOCC4)C3)sc2c1 (stereo not drawn),?,?,13µM*,13µM*,30%,22%
CCn1nnc(NC(=O)c2sc3ccccc3c2Cl)n1,21µM*,?,11µM*,9.5µM*,?,2.2µM*
COc1cccc(C(=O)N=c2sc3c(C)ccc(OC)c3n2C)c1,0.65µM*,?,2.8µM*,0.67µM*,0.71µM*,0.71µM*
O=C(OCc1ccc(Cl)c(Cl)c1)c1cccnc1Cl,2%,13%,/,?,-5%,-3%
Cc1ccc(OCCCN2C(=O)C(=O)c3cccc(C)c32)cc1,-1%,0%,-22%,24µM*,7%,1%
COc1ccc(Nc2oc(/C=C/c3cccc(OC)c3)nc2C#N)cc1,/,/,6%,-16%,/,/
CCOC(=O)c1sc2nc(C)cc(-c3ccccc3)c2c1N,2%,-7%,-18%,1%,-17%,-6%
COC(=O)Cc1ccc(NC(=S)N2CCN(C)CC2)cc1,11%,0%,?,5.4µM*,21%,10%
COC(=O)c1sc(NC(=O)c2ccc(Cn3cc(Cl)cn3)o2)c(C#N)c1C,-14%,?,-14%,21µM*,-1%,1%
Cc1ccc(C(=O)Nc2nnc(-c3ccco3)o2)cc1,?,?,13µM*,13µM*,4µM*,3.5µM*
COc1ccccc1NC(=O)NCc1ccc2c(c1)OCO2,0%,22%,-22%,-7%,14%,2%
Nc1ccc2nc(-c3ccc(N)c(Cl)c3)[nH]c2c1,?,4%,?,6µM*,2.8µM*,?
Cc1ccc(NC(=S)/N=C(\N)Nc2nc(C)c3ccccc3n2)cc1C,-1%,?,-29%,11µM*,-10%,-8%
CC(=O)Nc1ccc(NS(=O)(=O)c2c(C)nc3sccn3c2=O)cc1,/,/,/,0%,/,/
Cn1c2ccc(F)cc2c2nc3ccccc3nc21,?,9%,/,?,12%,28%
CC(=O)c1ccc(NC(=O)COC(=O)c2c3c(nc4ccccc24)/C(=C\c2cccs2)CCC3)cc1,-9%,10µM*,/,0%,-44%,-32%
O=C(NCC1CCCO1)c1cn(-c2ccccc2)nc1-c1ccccc1 (stereo not drawn),-2%,-8%,/,6.7µM*,3%,14%
COc1ccc(OC)c(-c2csc(NC(=O)c3ccc(F)cc3)n2)c1,7%,?,/,11µM*,6%,?
Cc1ccc(NC(=O)CCC(=O)N2CCSc3ccccc32)cc1Cl,/,/,/,-15%,/,/
CCOc1cccc2cc(-c3csc(NC(=O)CCC(=O)N4CCC(C)CC4)n3)c(=O)oc12,16%,17%,-21%,-2%,0%,?
SMILES,ELG1 genotoxic,ELG1 repair inh,SMN2 splice up,FLuc modulator,Rab9 prom act,NPC1 promoter act
Cc1ccc(C(=O)NCCc2csc(-c3cccnc3)n2)cc1,?,?,?,5.4µM*,?,20%
COc1ccc(C)cc1S(=O)(=O)Nc1cccc(-c2ccc(N3CCCCCC3)nn2)c1,2%,?,/,9.5µM*,3%,0%
O=C(CC1SC(=Nc2ccc(OC(F)F)cc2)N(CCC2=CCCCC2)C1=O)Nc1ccccc1F (stereo not drawn),-1%,?,-9%,1%,-1%,-4%
O=C(Nc1ccc(S(=O)(=O)N2CCN(c3ccccc3)CC2)cc1)c1cccs1,-5%,12µM*,-16%,-2%,6%,14%
COc1ccc(N(C(=O)c2ccc(OC)c(OC)c2)S(=O)(=O)c2ccc(Cl)cc2)cc1,/,/,-8%,-4%,/,/
O=C(Cc1cccs1)NCc1ccc(Cl)cc1Cl,?,?,/,15µM*,2.8µM*,3.2µM*
O=C(Nc1ccc(N2CCN(C(=O)c3cccs3)CC2)c(Cl)c1)c1cccnc1,-14%,6.5µM*,-27%,-4%,-7%,0%
CC(C)COc1cccc(-c2cc(C(=O)N/N=C/c3ccncc3)c3ccccc3n2)c1,-8%,?,/,0.95µM*,-3%,-4%
CC(C)c1ccc2oc(-c3cc(N)ccc3O)nc2c1,?,?,25%,0.15µM*,?,0.89µM*
CCOc1ccc(-c2cc(C(=O)NCCCN3CCOCC3)c3ccccc3n2)cc1,2%,17%,/,8.5µM*,1%,15%
CC(c1ccon1)N(C)C(=O)CCc1nnc(Cc2ccc(-c3ccccc3)cc2)o1 (stereo not drawn),-8%,?,/,?,-4%,-2%
CC(C)(C)c1ccc(OCCC(=O)NNC(=O)c2ccccc2)cc1,0%,1%,/,13%,-1%,1%
COc1cccc(CNC(=O)Cn2c(SCC(=O)Nc3ccc(F)cc3)nc3ccccc32)c1,/,/,/,1%,/,/
Cc1ccc(CNC(=O)CSc2nc3[nH]ncc3c(=O)[nH]2)cc1,0%,19%,-2%,8%,-7%,-3%
Cc1cc(=O)n2[nH]c(COc3ccccc3)nc2n1,-5%,17%,6%,?,-6%,1%
Cc1ccc(C)c(S(=O)(=O)N2CCN(C(=O)c3ccc(N4CCCC4)c([N+](=O)[O-])c3)CC2)c1,-11%,21µM*,/,-1%,0%,-4%
Oc1ccc(/C=C/c2ccc3ccccc3n2)cc1,0.26µM*,?,2.8µM*,0.13µM*,?,?
O=C(/C=C/c1ccc([N+](=O)[O-])cc1)/C=C/c1ccco1,0%,?,/,4.3µM*,2%,-5%
CCC(CC)C(=O)Nc1cccc(C(=O)Nc2ccc(S(=O)(=O)Nc3ccc(C)cc3)cc2)c1,-18%,?,-15%,0%,-4%,-6%
c1ccc2c(c1)oc1c(N3CCN(Cc4ccc5c(c4)OCO5)CC3)ncnc12,18µM*,?,-67%,17µM*,-12%,0%
